# Columns and labels:
# Assay in all cases: PBM binding z-score (relative to random genomic background probes); higher = stronger binding; sequences stand for … in GC…GCGATTGACAGCGTAGAATGAAGG
# [1] = system: FXR:RXRa (NR concentration 270 nM, RXRa partner concentration 90 nM)
# Procedure, shortened: (§1)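 The probes on custom Agilent 4×180K protein-binding microarrays were double-stranded, with 34-nt variable regions bearing direct-repeat seeds, single-nucleotide variants, half-site ablations and random human genomic background sequences. Incubation lasted 1 h with ligand-free nuclear receptor dimers in PBS pH 7.4, 2% milk, 0.02% Triton X-100, 1 mM DTT, 0.2 mg/mL BSA and 0.4 mg/ml salmon testes DNA. Antibodies against each partner (one per run) detected bound dimers, and fluorescence scans were regression-normalized. Binding z-scores take the random background probes as reference.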
# [2] = system: LXRa:RXRa (NR concentration 270 nM, RXRa partner concentration 90 nM)
# Procedure, shortened: as §1
# [3] = system: LXRa homodimer (NR concentration 270 nM)
# Procedure, shortened: as §1
# [4] = system: LXRb:RXRa (NR concentration 270 nM, RXRa partner concentration 90 nM)
# Procedure, shortened: as §1
# [5] = system: LXRb homodimer (NR concentration 270 nM)
# Procedure, shortened: as §1
# [6] = system: PPARa:RXRa (NR concentration 270 nM, RXRa partner concentration 90 nM)
# Procedure, shortened: as §1
# [7] = system: PPARg:RXRa (NR concentration 180 nM, RXRa partner concentration 90 nM)
# Procedure, shortened: as §1
# [8] = system: PPARg:RXRa 270nM:90nM, anti-RXR (NR concentration 270 nM, RXRa partner concentration 90 nM)
# Procedure, shortened: as §1
# [9] = system: PPARg:RXRa 30nM:10nM, anti-RXR (NR concentration 30 nM, RXRa partner concentration 10 nM)
# Procedure, shortened: as §1
# [10] = system: PPARg:RXRa 90nM:30nM, anti-RXR (NR concentration 90 nM, RXRa partner concentration 30 nM)
# Procedure, shortened: as §1
Sequence,PBM binding z-score [1],PBM binding z-score [2],PBM binding z-score [3],PBM binding z-score [4],PBM binding z-score [5],PBM binding z-score [6],PBM binding z-score [7],PBM binding z-score [8],PBM binding z-score [9],PBM binding z-score [10]
TATACACGGTCAAAGGCCAGAGTACGAATGTCGA,1.3,3.22,2.75,0.929,1.43,2.04,3.99,4.34,2.65,4.3
TCTATTAGTTGATTAGGGCGACCGAAACAGCGGA,0.395,0.617,0.293,0.356,0.556,0.801,-0.0653,1.73,3.64,2.8
GCGACTGGGGCCAAGCAGGTTACCATAAGGTTGG,-0.268,-0.471,-0.686,-0.129,-1.37,0.516,0.164,-0.27,-0.91,-0.642
TCTAGGTGGTCAAAGGTCACACACTCGAAATGCG,6.45,5.79,3.73,5.64,1.02,6.57,10.3,8.72,8.95,10.2
TAGCGTAGGTCATGCGGGCCAGTATAGTGTCGGC,4.01,3.6,0.172,2.19,-0.449,3.68,1.98,2.43,0.234,1.45
TCTTGTAAATCAAGCAGGTTAAGAAAGCCTGAGT,0.618,0.47,-0.237,0.526,-0.289,0.845,-0.51,1.34,2.8,2.01
TGTACAGGGTCAAAGGCCAGAGTACGAATGTCGA,7.25,4.91,-0.0298,4.39,0.326,6.34,8.21,7.42,5.22,7.52
CCGAGTAGGCTATGGGGCATTCAGGCAACGGTGA,-0.882,-1.01,-0.67,-0.799,-1.07,0.341,1.43,2.92,0.549,2.35
TAAATGAGGTTAAAGATCAGGGAACGTGGCGTCG,3.68,3.6,0.629,2.46,1.07,5.14,6.76,6.79,5.89,7.34
CAGCCTAGGTCCGGGCCAGTATAGGAGGAACGTT,-0.987,-1.11,-0.834,-1.41,-1.47,-1.78,-0.191,-0.878,-0.996,-1.2
ATCTCTAGGTAACCAAGTGCAGTGAATGCCGAAC,-0.0336,0.0225,-0.464,-0.183,0.282,-0.0554,0.325,0.259,-0.0021,0.298
ATATGAAGGTTAAGGGTCATTCAGGTTGGTTCGC,5.91,5.46,3.32,4.85,1.14,5.8,8.33,7.73,5.9,8
ATCTCTAGGTATAGTTCAGTGAAAGATCGATAGA,0.622,1.11,0.814,0.685,1.21,0.726,0.816,1.55,0.666,1.4
TCTATTAGTTGAAGGGCACCCGACGAGTCCGTTT,0.72,0.953,0.3,0.709,0.846,0.943,0.172,2,3.71,2.96
TCATCTAGGTAAATGCTAGGTGAAAGTCCGATCT,0.554,0.411,0.0508,0.263,-0.0728,1.17,0.51,2.29,3.44,2.92
CCGACTGGGGCAAGGTTACAATAACGCACAGCCA,0.137,0.576,-0.19,0.492,-1.15,1.94,3,2.86,1.2,2.36
TCGAGTACGTTAGTCGGGGCATTCAGCCAACATA,-0.454,-0.474,-0.665,0.0371,-1.12,0.167,-0.163,0.223,0.88,0.775
CCTAGCAGGCCAGCGTCACTCAAGCATTTCGCTT,-0.634,-0.323,-0.436,-0.45,-0.612,-0.652,-0.466,-1.02,-1.25,-0.939
CGAACTAGGTCATTGACAGGGCAGTGAATAGTAA,4.4,3.17,0.428,1.99,-0.104,4.74,7.4,6.18,3.75,5.96
CCTAGTTGGTCAGGAGGTCACACAGCGGATATGA,4.26,3.54,2.17,3.55,0.887,4.36,3.51,4.15,1.76,3.56
CCTAACAGGCCAGGGTCACTCAAGCATTTCGCTT,2.05,1.86,-0.195,2.38,-0.349,3.2,0.798,1.41,-0.181,0.356
CAAACTAGGTCACAGAGATCAAAGTCCGTGCGTA,4.32,3.26,0.659,2.41,0.38,5.25,8.83,7.25,5.12,7.3
GCGACTGGGGCAAAGCAGGGTACCATAAGGTTGG,-0.153,-0.295,-0.964,-0.249,-1.01,0.981,0.93,0.904,-0.207,0.227

# Reference: the supplement of paper PMC6555819
